This is a sample that favours compounds with a hit; in the whole collection about 6% have one here.
D1 antagonist: human D1 dopamine receptor antagonism; 3.2% of 360,000 active; activity change, negative = inhibition, % at 10 µM; HEK293 TREx D1 cells, calcium flux, dopamine EC80; hits give low values; P21728; AID 504652; in the data active means activity change below about -30%; further: on the % scale 0 is the no-effect control and ±100 the full control effect
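Calcium flux readout: force-coupled, inducible Hek293 Trex D1 line, cells induced overnight at 30 C with tetracycline, dye-loaded 30–90 min at RT. Antagonism scored against EC80 dopamine challenge given 180 s after compound.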
D3 ag: D3 dopamine receptor (human) agonism | D3R DiscoveRx beta-arrestin cells, luminescence, 90 min | max activation, % | 0.58% of 410,000 active; in the data active means max activation above about 30%; further: 0% is about no effect
Target sequence (P35462 whole entry, looked up): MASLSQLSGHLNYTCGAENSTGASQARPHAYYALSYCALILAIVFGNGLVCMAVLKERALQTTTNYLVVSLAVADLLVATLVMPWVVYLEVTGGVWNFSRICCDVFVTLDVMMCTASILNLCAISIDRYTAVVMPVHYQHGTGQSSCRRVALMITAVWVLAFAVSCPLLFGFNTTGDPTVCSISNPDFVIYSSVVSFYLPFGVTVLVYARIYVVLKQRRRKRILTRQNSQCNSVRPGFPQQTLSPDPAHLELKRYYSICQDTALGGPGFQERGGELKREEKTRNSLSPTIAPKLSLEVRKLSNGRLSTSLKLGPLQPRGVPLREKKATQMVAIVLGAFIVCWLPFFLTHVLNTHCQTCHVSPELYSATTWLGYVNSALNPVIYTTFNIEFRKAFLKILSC
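Agonist mode: compounds and dopamine controls were applied to plated cells for 90 min at 37 degrees C after an overnight attachment at 1500 cells/well. Luminescent read-out followed 30 - 60 minutes at room temperature with DiscoveRx detection reagent.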
D3 antag: antagonists of human D3 dopamine receptor. P35462. D3R cells, DiscoveRx beta-arrestin luminescence, antagonist mode; hits give low values. max response, negative = inhibition, %. 2.5% of 360,000 active. AID 652054; in the data active means max response below about -50%; inconclusive means no clear call, values can overlap the other calls; further: on the % scale 0 is the no-effect control and ±100 the full control effect
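Cells plated overnight at 1500 cells/well, then exposed to library compounds with dopamine controls for 90 minutes at 37 degrees C. DiscoveRx reagent added for 30–60 minutes at room temperature; luminescence read, quantitative HTS format.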
D1 potentiator: potentiators of human D1 dopamine receptor | AID 504651 | potentiation, % at 10 µM | P21728 | HEK293 TREx D1 cells, calcium flux, dopamine EC20 potentiation | 0.036% of 360,000 active; in the data active means potentiation above about 30%; further: 0% is about no effect
D1 agonist: activates the human D1 dopamine receptor | P21728 | HEK293 T-REx D1 cells, calcium flux, agonist mode | activation, % at 2 µM | 1% of 360,000 active; in the data active means activation above about 30%; further: 0% is about no effect
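Agonism was scored from calcium flux recorded over 180 s (1 read/s) after pintool compound addition, following a 10-cycle baseline. Cells were inducible force-coupled HEK293 TREx D1, plated overnight at 30 C and loaded with no-wash calcium dye.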
The depositor's hits bear a star; ? = inconclusive; nt = no result shown.

SMILES | D1 antagonist | D3 ag | D3 antag | D1 potentiator | D1 agonist
Nc1cc(=O)[nH]c(SCC(=O)Nc2ccc(Br)cc2)n1 | 6 | -5 | -4 | -7 | 0
CC1CCCCN1CCCNC(=O)Cn1ncc2c3ccccc3n(Cc3ccccc3)c2c1=O (centres undefined) | 4 | 3 | nt | -3 | -2
Cn1ncc(-c2ccno2)c1C(=O)O | -6 | -12 | -1 | 0 | 37*
CCOC(=O)c1ccc2c(c1)N(C)C(=O)c1ccccc1S2 | 3 | -5 | 6 | -1 | 1
Nc1nccnc1C(=O)OCC(=O)NCCc1ccc(Cl)cc1 | -47* | 2 | -11 | 7 | 0
Cc1ccc(OCC(=O)Nc2ccc3c(c2)nc(CCNC(=O)c2ccco2)n3C)cc1 | 2 | -16 | nt | -1 | 0
Cc1ccc(C(=O)/C=C/Nc2ccc(S(=O)(=O)Nc3cc(C)nc(C)n3)cc2)cc1 | -57* | 5 | 15 | -3 | 8
CSCCC(NC(=O)c1ccco1)C(=O)Nc1ccc(C)cn1 (centres undefined) | -35* | 3 | 5 | -19 | 0
CN(Cc1ccccc1)C(=O)c1csc([C@@H]2O[C@H](CO)[C@H](O)[C@H](O)[C@H]2O)n1 | nt | 0 | 3 | nt | nt
CC(C)C(=O)Nc1cccc(N2CCN(CCCN3C(=O)C4CCCCN4C3=O)CC2)c1 (centres undefined) | nt | -6 | -1 | nt | nt
CN(Cc1ccccc1)c1cc(Cl)nc(N)n1 | 1 | 38* | -10 | -2 | 2
Cc1ccc(SCCN2CCN(CCc3ccccc3)CCC2=O)cc1 | -38* | -68 | -59* | -2 | 5
CCOc1ccc(N2CC(C(=O)N3CCCCCC3)CC2=O)cc1 (centres undefined) | 2 | -14 | -15 | 4 | 0
Cc1noc(C)c1S(=O)(=O)NC(=O)C1(C)CCN1C(=O)C1(c2ccc(Cl)cc2)CC1 (centres undefined) | nt | 3 | -6 | nt | nt
Cc1cc(C)cc(-n2ccnc2SCC(=O)Nc2nc3ccc(C)cc3s2)c1 | 17 | -9 | nt | 0 | 1
Cc1ccc(NC(=O)Nc2ccno2)cc1 | -37* | 4 | 6 | -9 | 1
CCN(CC)C(=O)c1[nH]cnc1C(=O)NCC(=O)OCc1ccccc1 | 13 | 39* | 45 | -2 | 0
CCC(=O)OCc1cnc(C)c2oc(=O)c(C(=O)Nc3ccc(CC)cc3)cc12 | -2 | -16 | nt | -1 | 0
C=CCOc1ccc(C2C(C(=O)c3ccco3)=C(O)C(=O)N2c2nnc(C)s2)cc1 (centres undefined) | -8 | -4 | -19 | 1 | 57*
CC1CCN(CCOCCSc2ccc(Cl)cc2)CC1 | -44* | -4 | -110* | -2 | 21
COc1ccc(C[C@@H]2OC3(C=CC(=O)C=C3)O[C@H]2Cc2ccc(OC)cc2)cc1 | nt | -13 | -118* | nt | nt
O=C(NCc1ccccn1)NC12CC3CC(CC(C3)C1)C2 | -82* | 1 | 14 | -5 | 2
O=C(Nc1ccccc1)C1Cc2c(-c3ccc(Cl)cc3)ccnc2O1 (centres undefined) | nt | 2 | 3 | nt | nt
CC1CCN(CCOCCOc2ccc(Br)cc2Cl)CC1 | -33* | -57 | -75* | -18 | 13
COc1ccc(N(CC(=O)Nc2ccc3c(c2)OCCO3)S(=O)(=O)c2c(C)nn(C)c2C)cc1 | -30* | 1 | -12 | -6 | 1
CC1CCN(S(=O)(=O)c2cc(C(=O)Nc3ccc(Br)cc3F)n(C)c2)CC1 | -35* | -4 | nt | -3 | 8
CCC(CC)C(=O)c1c[nH]c(C(=O)N2CCN(c3ccc(OC)cc3)CC2)c1 | -13 | 3 | -15 | -6 | 1
O=C(NC1CCCC1)C(=O)N(Cc1cccnc1)C(C(=O)NCc1ccco1)c1ccccc1F (centres undefined) | -5 | -10 | -5 | -4 | 1

High-throughput results (PubChem)
